For seven molecules, Potency results are on record in PubChem BioAssay (NCATS).

Test [1] in a line: S16 Schwann cell PMP22 intronic element firefly luciferase assay (AID 624032). Note: nearly all actives have a fitted effect of over 30% in size. Note: potency is the fitted concentration of half-maximal effect. A digest of the protocol:
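Rat S16 Schwann cells stably carrying firefly luciferase driven by a PMP22 intronic element, in 10% FBS, treated 24 h at 37 C. ONE-Glo luminescence normalized to PTC124 control and DMSO (0%); curves classed by r2, magnitude and activity.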

Test [2] is described as follows: S16 Schwann cell PMP22 intronic element beta-lactamase assay (AID 624044; calls by dose curve; note: nearly all actives have a fitted effect of over 15% in size). As to conditions: S16 rat Schwann cells, PMP22 element beta-lactamase FRET, 24 h; ratio activity, negative = inhibition: at 38.3 µM (top of the series) unless noted. In short, it runs like this: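 Rat S16 Schwann cells with beta-Lac driven by a PMP22 intronic element, compound-treated 24 h at 37 °C. LiveBLAzer FRET B/G read: 460 nm normalized to potassium clavulanate vs DMSO; 535 nm FRET as viability; concentration-effect curves classified.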

For the next test, the system named is ATS189. As to the kind of experiment: qHTS profiling for inhibitors of Plasmodium falciparum proliferation (AID 504749). Note: nearly all actives have a fitted effect of over 60% in size. Note: potency is the fitted concentration of half-maximal effect. Particulars: P. falciparum in erythrocytes, SYBR Green DNA, 72 h; series mostly up to 28.7 µM. A digest of the protocol:
(§1)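 P. falciparum-infected erythrocytes (0.3% parasitemia, 2.5% hematocrit) incubated with compound 72 h at 37 C, 5% CO2. Parasite DNA detected by SYBR Green after lysis, overnight at room temperature; normalised to 0.29 uM artemisinin and DMSO.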
On the technique in general: Quantitative high-throughput screening tests each substance at several concentrations.

A further test concerns CP192. The description is as above. As to conditions: P. falciparum in erythrocytes, SYBR Green DNA, 72 h; series mostly up to 28.7 µM. In short, it runs like this:
as §1

A further test has as its system CP250. The description is as above. As to conditions: P. falciparum in erythrocytes, SYBR Green DNA, 72 h; series mostly up to 12.8 µM. In short, it runs like this:
as §1

A further test deals with CP256. Described as above. Particulars: P. falciparum in erythrocytes, SYBR Green DNA, 72 h; series mostly up to 28.7 µM. In short, it runs like this: as §1
Another test deals with CP266. The description is as above. Particulars: P. falciparum in erythrocytes, SYBR Green DNA, 72 h; series mostly up to 12.8 µM. A digest of the protocol: as §1
The next test relates to CP297. Described as above. As to conditions: P. falciparum in erythrocytes, SYBR Green DNA, 72 h; series mostly up to 28.7 µM. A digest of the protocol: as §1
For the next test, the system named is DFO2036. The test is described as above. As to conditions: P. falciparum in erythrocytes, SYBR Green DNA, 72 h; series mostly up to 28.7 µM. In short, it runs like this: as §1
The test system of another test is Dd2. Described as above. As to conditions: P. falciparum in erythrocytes, SYBR Green DNA, 72 h; series mostly up to 28.7 µM. A digest of the protocol:
as §1

In the next test the test system is FAB9. The test is described as above. As to conditions: P. falciparum in erythrocytes, SYBR Green DNA, 72 h; series mostly up to 28.7 µM. In short, it runs like this: as §1
The subject of another test is HB3. Described as above. Particulars: P. falciparum in erythrocytes, SYBR Green DNA, 72 h; series mostly up to 28.7 µM. In short, it runs like this: as §1
The test system of the next test is N140. Described as above. Particulars: P. falciparum in erythrocytes, SYBR Green DNA, 72 h; series mostly up to 28.7 µM. In short, it runs like this: as §1
Test [3] is described as follows: S16 Schwann cell viability assay (CellTiter-Glo assay) (AID 624031).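 Note: native untransfected S16 rat Schwann cells; cellular ATP luminescence as a viability measure; nearly all actives have a fitted effect of over 70% in size.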 In short, it runs like this:
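Cells were seeded at 500-750 per well in phenol red-free DMEM with 10% FBS and left overnight. Compounds or DMSO were pinned in, incubation ran 24 h at 37 °C/5% CO2, then CellTiter-Glo reagent was added and luminescence measured.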
A general note: Cellular ATP, detected with luciferase, serves as a proxy for viable cell number.

A further test has as its system ATS95. As to the kind of experiment: qHTS profiling for inhibitors of Plasmodium falciparum proliferation (AID 504749). Note: nearly all actives have a fitted effect of over 60% in size. Note: potency is the fitted concentration of half-maximal effect. As to conditions: P. falciparum in erythrocytes, SYBR Green DNA, 72 h; series mostly up to 28.7 µM. In short, it runs like this: as §1
The next test relates to CP194. The description is as above. Particulars: P. falciparum in erythrocytes, SYBR Green DNA, 72 h; series mostly up to 28.7 µM. A digest of the protocol: as §1
Another test relates to CP203. The description is as above. Particulars: P. falciparum in erythrocytes, SYBR Green DNA, 72 h; series mostly up to 28.7 µM. In short, it runs like this: as §1
For a further test, the system named is CP269. Described as above. Particulars: P. falciparum in erythrocytes, SYBR Green DNA, 72 h; series mostly up to 28.7 µM. A digest of the protocol: as §1
The next test has as its system PC49. Described as above. Particulars: P. falciparum in erythrocytes, SYBR Green DNA, 72 h; series mostly up to 28.7 µM. In short, it runs like this: as §1
A further test has as its system CP247. The description is as above. Particulars: P. falciparum in erythrocytes, SYBR Green DNA, 72 h; series mostly up to 28.7 µM. In short, it runs like this:
as §1

Results filed as inconclusive are left out. Calls of active or inactive are those of the source. Unless noted, calls come from the whole dose curve; as a rule, active = well fitted curve in the direction sought with a large enough effect; inconclusive = small, poorly fitted or top-dose-only effect, or another doubt; inactive = no such curve, though single readings can be large; an effect the other way counts as inactive or inconclusive.

For the molecule `Clc1ccc([C@@H](OCCN2CCCCC2)c2ccccc2)cc1`, the Potency entry (in test [1]; in [2]; in the test on CP192; in the test with CP250; with CP256; in the test on CP266) was “inactive” in each case. The Potency entry with CP297, in the test on DFO2036 and in the test with FAB9 was “inactive” each time. For the same molecule, the Potency is 3.16 µM (active) in the test on ATS189, 4.47 µM (active) in the test on Dd2, 7.94 µM (active) with HB3 and 3.98 µM (active) with N140.

With `C[C@H](NC(C)(C)C)C(=O)c1cccc(Cl)c1`, the Potency entry (in test [3]; in test [1]; in [2]; in the test with ATS189; with ATS95; with CP192) was “inactive” each time. Moreover, the Potency entry in the test on CP194, in the test with CP203, with CP250, with CP256, with CP266 and with CP269 was “inactive” each time. Further, the Potency entry in the test with CP297, in the test with DFO2036, in the test on FAB9, in the test on HB3, in the test with N140 and with PC49 was “inactive” throughout.

In the case of `COc1cc(N)c(Cl)cc1C(=O)N[C@@H]1CN2CCC1CC2`, the Potency entry (in test [3]; in test [1]; in test [2]; with ATS189; with ATS95; in the test with CP192) was “inactive” in each case. Also, the Potency entry with CP194, in the test with CP203, in the test with CP247, with CP250, with CP256 and with CP266 was “inactive” each time. Besides, the Potency result in the test on CP269, in the test with CP297, in the test on DFO2036, in the test on Dd2, with FAB9 and in the test on HB3 was “inactive” in each case. In addition, the Potency result in the test with N140 and in the test on PC49 was “inactive” throughout.

Regarding `CC(=O)O[C@H]1CC[C@@]2(C)C(=CC[C@@H]3[C@H]2CC[C@]2(C)C(=O)CC[C@H]32)C1`, the Potency entry (in test [3]; in [1]; in test [2]; in the test on ATS189; in the test with ATS95; with CP192) was “inactive” in each case. Also, the Potency result in the test on CP194, in the test with CP203, with CP247, in the test on CP250, in the test on CP256 and in the test with CP266 was “inactive” throughout. Besides, the Potency entry in the test with CP269, with CP297, with DFO2036, in the test with Dd2, in the test with FAB9 and in the test with HB3 was “inactive” each time. Also, the Potency entry in the test on N140 and in the test on PC49 was “inactive” each time.

In the case of `CCC(C)C1O[C@]2(C=CC1C)CC1CC(C/C=C(\C)[C@H](OC3CC(OC)C(O[C@H]4CC(OC)[C@@H](O)C(C)O4)C(C)O3)[C@@H](C)/C=C/C=C3\COC4C(O)C(C)=C[C@H](C(=O)O1)[C@@]34O)O2` (some centres undefined), the Potency entry in test [3] and in [2] was “inactive” each time. Moreover, the Potency in the test with ATS189 is 11.2 µM (active); in the test with ATS95, 10 µM (active); in the test with CP192 it was 19 µM (active); in the test on CP194, 12 µM (active); in the test on CP203, 13.5 µM (active); in the test on CP247, 8.91 µM (active). The Potency in the test with CP250 was 11.2 µM (active); in the test on CP256, 6.31 µM (active); in the test with CP269, 15.1 µM (active); in the test with CP297 it was 13.5 µM (active); in the test with DFO2036 it was 11.2 µM (active); with Dd2, 11.2 µM (active). In the test on N140, the Potency is 10 µM (active).

Consider `O=C1C=C2C=CC3C[C@@]2(O1)C1CCCCN31` (some centres undefined), for which the Potency entry in test [3] is “inactive”. Besides, the Potency in [1] is 0.51 µM (active); in the test on ATS189, 11.2 µM (active); in the test with ATS95, 10 µM (active); with CP247 it was 11.2 µM (active); with CP250, 12.6 µM (active); in the test with CP256, 11.2 µM (active). The Potency with CP266 is 10.7 µM (active); in the test with CP269, 15.1 µM (active); in the test on CP297, 12 µM (active); in the test on DFO2036, 12.6 µM (active); in the test with Dd2, 11.2 µM (active); with HB3, 11.2 µM (active). Moreover, the Potency in the test with N140 is 12.6 µM (active); with PC49, 10 µM (active).

With `C=CC1CN2CCC1CC2C(OC(=O)OCC)c1ccnc2ccc(OC)cc12` (centres undefined), the Potency entry (in test [3]; in test [1]; in [2]; in the test on PC49) was “inactive” throughout. The Potency in the test on ATS189 is 5.62 µM (active); with ATS95 it was 3.98 µM (active); with CP192, 6.75 µM (active); in the test with CP194, 6.01 µM (active); with CP203 it was 8.49 µM (active); in the test with CP247, 7.94 µM (active). The Potency in the test on CP250 is 12.6 µM (active); in the test on CP256 it was 11.2 µM (active); in the test on CP269, 9.53 µM (active); in the test with DFO2036, 6.31 µM (active); in the test with Dd2 it was 5.01 µM (active); in the test on FAB9, 10 µM (active). Also, the values for the Potency in the test on HB3 and with N140 were 6.31 µM (active) and 11.2 µM (active), respectively.
